In PubChem BioAssay AID488857 (Sanford-Burnham Center for Chemical Genomics, 2010):
Screen size: about 1,400 compounds; about 560 (40%) were called active. So high a share suggests a set chosen from earlier hits. This is one part of the list. A number with no mark means an inactive call.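 Rule for the calls: active = mean inhibition over duplicate tests at 10 µM above 50%; inactive = the rest.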

test: ASC/caspase-1 reporter retest in S. cerevisiae at one dose, specificity check for NALP1 project (AID 488857); settings: S. cerevisiae ASC/Caspase-1, beta-galactosidase luminescence, 24 h; at 10 µM; stronger effect = higher value

For `CC1CC(C)CN(S(=O)(=O)c2ccc(C(=O)NCc3ccc4c(c3)OCO4)cc2)C1` (stereo not drawn), which inhibition is on record?
The inhibition was 31.6%.

Which inhibition does the source give for `CC(C)C(NS(=O)(=O)c1ccc2c(c1)oc(=O)n2C)C(=O)N1CCN(C2CCCCC2)CC1` (stereo not drawn) here?
The inhibition was 34.7%.

With `Cc1ccc2nc(N(CCCN(C)C)C(=O)CCc3ccccc3)sc2c1` as the compound, how does the inhibition read?
Its inhibition is 54.9% (active).

For `O=C(COc1ccc(CO)cc1Cl)Nc1ccc(F)cc1`, which inhibition is on record?
Its inhibition is 38.2%.

Which inhibition does the source give for `Cc1ccc(NC(=O)Cn2cccc2)c(C)c1` here?
Its inhibition is 28.5%.

With `Cc1[nH][nH]c(=O)c1C(c1ccc(-c2ccc(Cl)c(Cl)c2)o1)c1c(C)[nH][nH]c1=O` as the compound, how does the inhibition read?
The inhibition was 39.9%.

With `Cc1cc(N/N=C/c2ccccc2Cl)nc(NCc2ccccc2)n1` as the compound, how does the inhibition read?
The inhibition was 52.2% (active).

Which inhibition does the source give for `CN(C)CCN(C(=O)/C=C/c1cccs1)c1nc2c(F)cc(F)cc2s1` here?
Its inhibition is 65.1% (active).

For `O=C(Nc1ccc2c(c1)Cc1ccccc1-2)c1ccncc1`, which inhibition is on record?
The inhibition was 74.5% (active).

With `O=C(N/N=C/c1cccc(F)c1)c1c(O)c2ccccc2[nH]c1=O` as the compound, how does the inhibition read?
The inhibition was 38.5%.

For `Cc1cccc(C)c1C(OCCN(C)C)C1CCCCC1` (stereo not drawn), which inhibition is on record?
Its inhibition is 35.5%.

With `CN1CCN(S(=O)(=O)c2ccc(NC(=S)NC(=O)C(C)(C)C)cc2)CC1` as the compound, how does the inhibition read?
Its inhibition is 31.6%.

For `CCOc1ccccc1N1CCN(C(=O)CCCc2nc3ccccc3s2)CC1`, which inhibition is on record?
Its inhibition is 48.7%.

With `O=C(Cc1cccs1)Nc1nc(-c2ccc(F)cc2F)cs1` as the compound, how does the inhibition read?
The inhibition was 74.7% (active).

Which inhibition does the source give for `CCN(CC)S(=O)(=O)c1cccc(C(=O)Oc2cccc(NC(=O)c3cccs3)c2)c1` here?
The inhibition was 35.9%.

For `CC1=NNC(=O)/C1=C\c1cn(-c2ccccc2)nc1-c1cccs1`, which inhibition is on record?
The inhibition was 89.6% (active).

With `COc1ccc(-c2cn3cccnc3n2)cc1Br` as the compound, how does the inhibition read?
Its inhibition is 78.9% (active).

With `CC(C)c1ccc(N2C(=O)CC(Sc3ncn[nH]3)C2=O)cc1` (stereo not drawn) as the compound, how does the inhibition read?
The inhibition was 58.9% (active).

For `O=C(c1cnn2ccccc12)N1CCc2ccccc21`, which inhibition is on record?
The inhibition was 57.4% (active).

For `Cc1sc(N)nc1-c1ccc(Oc2ccccc2)cc1`, which inhibition is on record?
The inhibition was 76.5% (active).

Which inhibition does the source give for `Cc1c(-c2ccccc2)[n+](=O)c2c(n1[O-])CCC2` here?
Its inhibition is -7.75%.

For `CCOC(=O)c1c(C)n(C)c2cc(-c3ccc(C)cc3)c(O)cc12`, which inhibition is on record?
Its inhibition is 41.5%.

For `NC(=NCCc1ccc(Cl)cc1)NS(=O)(=O)c1ccc(F)cc1`, which inhibition is on record?
The inhibition was 23.1%.

For `COc1ccc(C)cc1NC(=O)c1ccc(CN2CCN(c3ccccc3)CC2)cc1`, which inhibition is on record?
The inhibition was 33.5%.

Which inhibition does the source give for `CC[n+]1c(/C=C/c2ccc(N(C)C)cc2)ccc2ccccc21` here?
The inhibition was 96.5% (active).

For `COC(=O)c1ccccc1NC(=O)C1CCCN(S(=O)(=O)c2ccc(OC)cc2)C1` (stereo not drawn), which inhibition is on record?
Its inhibition is 76.4% (active).

With `CCN1/C(=C/C=C/C=C/c2sc3ccccc3[n+]2CC)Sc2ccccc21` as the compound, how does the inhibition read?
Its inhibition is 41%.

For `CSc1nnc(-c2cc3c(s2)-c2ccccc2CC3)o1`, which inhibition is on record?
The inhibition was 46.8%.
